Measurements from paper PMC8384837, “Expanding the binding specificity for RNA recognition by a PUF domain”.

Molecular target: PUM1 PUF domain R5-MRG (Homo sapiens, UniProt Q14671 828-1176, C1007M;Q1011G)
Assay: yeast three-hybrid, YBZ-1, SC-Leu-His + 0.5 mM 3-AT, 4 days
Details: tags: N-Gal4 AD-HA kept; label: inside an RPR1-promoter hybrid RNA with tandem MS2 sites; ssRNA
Procedure, shortened: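 Sequencing with Illumina followed PCR amplification of the repeat regions from transformants grown four days on SC-Leu (input) or SC-Leu-His + 0.5 mM 3-AT (selection). The transformants were strain YBZ-1 with a LexA–MS2 coat fusion and a HIS3 reporter, carrying Pumilio-1 PUF domain libraries and matching RNA elements. The interaction score is the log change in variant frequency from input to selection, computed in log2 with a pseudocount of 1 for absent variants.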

Point of comparison: “GGCUAGAACUAGUGGAUCCCCCGGCGCCCGGCGGCUCGAGCCCGGGUAAGUGUAAAUAGUCUGCAUGCCGCCGGGCGCCAUGCCUGCAGGUCGACUCUAGAAAACAUG”, binding signal 0.66 log2 enrichment (interaction score). Against it:
- GGCUAGAACUAGUGGAUCCCCCGGCGCCCGGCGGCUCGAGCCCGGGUAAGUGUCAAUAGUCUGCAUGCCGCCGGGCGCCAUGCCUGCAGGUCGACUCUAGAAAACAUG — higher, 0.97 log2 enrichment (interaction score)
- GGCUAGAACUAGUGGAUCCCCCGGCGCCCGGCGGCUCGAGCCCGGGUAAGUGUUAAUAGUCUGCAUGCCGCCGGGCGCCAUGCCUGCAGGUCGACUCUAGAAAACAUG — higher, 3.12 log2 enrichment (interaction score)
